In PubChem BioAssay (NCATS):
“And” between values parts separate entries of the source, which are not always exact repeats. Identical values can stand only once. Unmarked numbers belong to inactive results. Inconclusive results are not listed. Entries that show only a call come without a potency. The source made the active and inactive calls. Calls come from the whole dose curve; as a rule, active = well fitted curve in the direction sought with a large enough effect; inconclusive = small, poorly fitted or top-dose-only effect, or another doubt; inactive = no such curve, though single readings can be large; an effect the other way counts as inactive or inconclusive.

What was measured:
[1] = Primary qHTS for inhibitors of nuclear receptor binding SET domain protein 2 (NSD2) in an RCH-ACV wild type WT cells (2C) (AID 1645877); note: nearly all actives have a fitted effect of over 70% in size; note: potency is the fitted concentration of half-maximal effect
[2] = target: Glutathione peroxidase 1 (Homo sapiens) (UniProt P07203); assay: Primary qHTS Assay for Inhibitors of Recombinant Selenoprotein Glutathione Peroxidase 1 (GPX1) (AID 1845191); note: nearly all actives have a fitted effect of over 65% in size
Glutathione peroxidase 1 (Homo sapiens), sequence (P07203 whole entry, looked up): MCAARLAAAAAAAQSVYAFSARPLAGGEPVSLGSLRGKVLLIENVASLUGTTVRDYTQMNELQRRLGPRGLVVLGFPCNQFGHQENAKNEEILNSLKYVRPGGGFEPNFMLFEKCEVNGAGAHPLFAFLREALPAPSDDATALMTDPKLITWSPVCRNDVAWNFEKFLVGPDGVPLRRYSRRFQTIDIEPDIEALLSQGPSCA
Method in brief: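 GR-coupled readout: NADPH consumption tracked by fluorescence, ex 340/em 450 nm, at t=0 and after 15 min at RT. Final mix 10 nM GPX1, 1 mM GSH, 0.5 mM CHP, 0.5 mM NADPH, 100 nM GR, 0.01% BSA, following 30 min enzyme–compound preincubation.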

[3] = target: Phospholipid hydroperoxide glutathione peroxidase GPX4 (Homo sapiens) (UniProt P36969); assay: Primary qHTS Assay for Inhibitors of Recombinant Selenoprotein Glutathione Peroxidase 4 (GPX4) (AID 1845192); note: nearly all actives have a fitted effect of over 65% in size; for activity change, negative = inhibition: series mostly up to about 50 µM
Phospholipid hydroperoxide glutathione peroxidase GPX4 (Homo sapiens), sequence (P36969 whole entry, looked up): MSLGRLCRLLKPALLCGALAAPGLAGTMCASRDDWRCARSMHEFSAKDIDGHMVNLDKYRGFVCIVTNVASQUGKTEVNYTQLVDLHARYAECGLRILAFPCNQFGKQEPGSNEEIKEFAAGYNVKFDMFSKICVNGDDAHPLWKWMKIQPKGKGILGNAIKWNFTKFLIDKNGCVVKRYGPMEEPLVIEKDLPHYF
Method in brief: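 Steps: GPX4 plus compound, 30 min RT; add GR/GSH/NADPH master mix; start with cumene hydroperoxide; read 340/450 nm fluorescence at 0 and 15 min. Finals were 200 nM GPX4, 1 mM GSH, 0.5 mM CHP, 0.5 mM NADPH, 100 nM GR.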

[4] = target: Luciferin 4-monooxygenase (Photinus pyralis) (UniProt P08659); assay: Primary firefly luciferase (FLuc) qHTS assay for identification of artifact compounds. (AID 1845220); note: nearly all actives have a fitted effect of over 60% in size; for activity change, negative = inhibition: series mostly up to about 54 µM
Method in brief: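 Titrated compounds were incubated 15 min at RT, protected from light, with luciferin and ATP at 10 uM; reaction started with 10 nM FLuc, luminescence imaged at 5 min, and concentration-response fitted by Hill equation.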

[5] = Primary fluorescence-based thiol-reactive (MSTI) qHTS assay for identification of artifact compounds. (AID 1845221); note: nearly all actives have a fitted effect of over 65% in size; note: potency is the fitted concentration of half-maximal effect;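 for activity change, negative = thiol reactive: series mostly up to about 54 µM; thiol-reactive compounds lower the probe fluorescence signal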
Method in brief: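 First, 4 uM MSTI in 2% DMSO/PBS pH 7.4 was dispensed; next, compounds were added; then plates sat 1 h at room temperature without light. Finally, emission at 598 nm was recorded.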

[6] = test system: Nanoluciferase (engineered Oplophorus gracilirostris luciferase); assay: Primary Nanoluciferase (NLuc) qHTS assay for identification of artifact compounds. (AID 1845222);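 note: NLuc secreted into diluted conditioned medium of S16 cells; series mostly up to about 54 µM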
Method in brief: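 qHTS format, against NLuc in S16 cell-conditioned medium. Nano-Glo substrate 1:100 was added after 15 min at room temperature. Luminescence was taken after a further 5 min.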

[7] = Primary redox qHTS assay for identification of artifact compounds. (AID 1845223)
Method in brief: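 Redox-cycling detection via DTT (250 uM final) oxidation coupled to Amplex Red (25 uM)/HRP (250 mU/mL) in HBSS. 15 min preincubation plus 30 min after DTT, room temperature. Ex/Em 525/598 nm; 4-parameter Hill fit against DMSO and 10 uM DA3003.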

C[C@@H]1O[C@@H](O[C@@H]2[C@@H](O)[C@@H](O[C@]3(CO)O[C@H](CO)[C@@H](O)[C@@H]3OC(=O)/C=C/c3ccc(O)cc3)O[C@H](CO)[C@H]2OC(=O)/C=C/c2ccc(O)cc2)[C@H](O)[C@H](O)[C@H]1O[C@@H]1O[C@@H](C)[C@H](O[C@@H]2OC[C@](O)(CO)[C@H]2O)[C@@H](O)[C@H]1O
activity change, negative = cell killing [1]: 1.71% [at 9.23 µM] | Potency [2]: inactive | Potency [3]: inactive | activity change, negative = inhibition [4]: -0.433% [at 11.6 µM] | activity change, negative = thiol reactive [5]: 79.7% [at 11.5 µM] | activity, negative = inhibition [6]: 0% [at 11.6 µM] | redox activity (% of DA3003) [7]: 17.5% [at 11.5 µM]

O=C(/C=C\c1ccc(O)cc1)N[C@@H](Cc1ccc(O)cc1)C(=O)O
Potency [1]: inactive | Potency [2]: inactive | Potency [3]: inactive | Potency [4]: inactive | Potency [5]: 6.56 µM (active) | Potency [6]: inactive | Potency [7]: inactive

C=C1C[C@]23C[C@H]1CC[C@H]2[C@@]12CC[C@H](O)[C@@](C)(C(=O)O1)[C@H]2[C@@H]3C(=O)O
Potency [1]: inactive | Potency [2]: inactive | Potency [3]: inactive | Potency [4]: inactive | Potency [5]: inactive | Potency [6]: inactive | Potency [7]: inactive

C[C@@H]1CC[C@]2(C(=O)O[C@@H]3O[C@H](CO)[C@@H](O)[C@H](O)[C@H]3O)CC[C@]3(C)C(=CCC4[C@@]5(C)C[C@@H](O)[C@H](O)[C@](C)(C(=O)O)C5CC[C@]43C)[C@@H]2[C@]1(C)O (stereo partly specified)
Potency [1]: inactive | Potency [2]: inactive | Potency [3]: inactive | Potency [4]: inactive | Potency [5]: inactive | Potency [6]: inactive | Potency [7]: inactive

CCO[C@@H]1OC(=O)C[C@@H]1NC(=O)[C@@H]1CCCN1C(=O)[C@@H](NC(=O)c1ccc(N)c(Cl)c1)C(C)(C)C
Potency [1]: inactive | Potency [2]: inactive | Potency [3]: inactive | Potency [4]: inactive | Potency [5]: inactive | Potency [6]: inactive | Potency [7]: inactive

COc1ccc(Oc2cc(C)c(-c3csc(NC(=O)c4ccncc4)n3)c(C)c2)cc1
Potency [1]: 916 nM (active) | Potency [2]: inactive | Potency [3]: inactive | Potency [4]: inactive | Potency [5]: inactive | Potency [6]: inactive | Potency [7]: inactive

COc1ncc(Nc2ncc([C@H](C)N3CCN(S(C)(=O)=O)CC3)cc2-c2nc(C)nc(N)n2)cc1F
Potency [1]: 57.8 nM (active) and 8.3 nM (active) | Potency [2]: inactive | Potency [3]: inactive | Potency [4]: inactive | Potency [5]: inactive | Potency [6]: inactive | Potency [7]: inactive

CC(C(O)/C=C/C(C)(C)O)C1CCC2(C)C3C(=O)C=C4C(CCC(O)C4(C)C)C3(C)CCC12C (stereo unspecified)
Potency [1]: inactive | Potency [2]: inactive | Potency [3]: inactive | Potency [4]: inactive | Potency [5]: inactive | Potency [6]: inactive | Potency [7]: inactive

CC(=O)N[C@H]1[C@H](O[C@H]2CC[C@@]3(C)C(CC[C@]4(C)C3CC=C3C5CC(C)(C)CC[C@]5(C(=O)O)[C@H](O)C[C@]34C)C2(C)C)O[C@H](CO[C@@H]2OC[C@H](O)[C@H](O)[C@H]2O[C@@H]2OC[C@@H](O)[C@H](O)[C@H]2O)[C@@H](O)[C@@H]1O (stereo partly specified)
activity change, negative = cell killing [1]: 3.06% [at 9.23 µM] | Potency [2]: inactive | Potency [3]: inactive | activity change, negative = inhibition [4]: -1.17% [at 11.6 µM] | activity change, negative = thiol reactive [5]: 85% [at 11.5 µM] | activity, negative = inhibition [6]: 0% [at 11.6 µM] | redox activity (% of DA3003) [7]: 8.12% [at 11.5 µM]

CC1CC2OC3(OC2C(C)(C)O)C1C1(C)CCC24CC25CCC(O[C@@H]2OC[C@@H](O)[C@H](O)[C@H]2O)C(C)(C)C5CC=C4C1(C)C3O (stereo partly specified)
Potency [1]: inactive | Potency [2]: inactive | Potency [3]: inactive | Potency [4]: inactive | Potency [5]: inactive | Potency [6]: inactive | Potency [7]: inactive

C=C(C)C1CC[C@]2(C(=O)O)CC[C@]3(C(=O)O)[C@H](CCC4[C@@]5(C)CC[C@H](O)C(C)(C)C5CC[C@]43C)C12 (stereo partly specified)
Potency [1]: inactive | Potency [2]: inactive | Potency [3]: inactive | Potency [4]: inactive | Potency [5]: inactive | Potency [6]: inactive | Potency [7]: inactive

Cc1cc(C(=O)N2Cc3cnn(C)c3Nc3ccccc32)ccc1CNC(=O)N1CCC[C@H]1C(=S)N1CCCN(C)CC1
Potency [1]: inactive | Potency [2]: inactive | Potency [3]: inactive | Potency [4]: inactive | Potency [5]: inactive | Potency [6]: inactive | Potency [7]: inactive

COCCOc1ccc(N2CCN(CCn3ncc4c3nc(N)n3nc(-c5ccco5)nc43)CC2)cc1
Potency [1]: inactive | Potency [2]: inactive | Potency [3]: inactive | Potency [4]: inactive | Potency [5]: inactive | Potency [6]: inactive | Potency [7]: inactive

CC(=O)OC1CC2C3(C)CCC(OC(=O)CC(=O)O)C(C)(C)C3CCC2(C)C2(C)CCC(C3(C)CCC(=O)O3)C12 (stereo unspecified)
Potency [1]: inactive | Potency [2]: inactive | Potency [3]: inactive | Potency [4]: inactive | Potency [5]: inactive | Potency [6]: inactive | Potency [7]: inactive

CC1(C(=O)O)CCCC2(C)C3CCC4CC3(CCC12)CC4=O (stereo unspecified)
Potency [1]: inactive | Potency [2]: inactive | Potency [3]: inactive | Potency [4]: inactive | Potency [5]: inactive | Potency [6]: inactive | Potency [7]: inactive

C/C1=C\[C@H]2OC(=O)[C@@H](C)[C@@H]2CC/C(C(=O)O)=C/CC1
Potency [1]: inactive | Potency [2]: inactive | Potency [3]: inactive | Potency [4]: inactive | Potency [5]: 11.9 µM (active) | Potency [6]: inactive | Potency [7]: inactive

COc1ccc(-c2ccc(-c3cn(C(=O)N4CCCCC4c4ccccc4)nn3)cc2)cc1 (stereo unspecified)
Potency [1]: inactive | Potency [2]: inactive | Potency [3]: inactive | Potency [4]: inactive | Potency [5]: inactive | Potency [6]: inactive | Potency [7]: inactive

O=C(O)c1cccc(S(=O)(=O)N2CCc3ccccc3C2)c1
Potency [1]: inactive | Potency [2]: inactive | Potency [3]: inactive | Potency [4]: inactive | Potency [5]: inactive | Potency [6]: inactive | Potency [7]: inactive
